Measurements taken from PubChem BioAssay AID504652 (National Center for Advancing Translational Sciences (NCATS), 2011).
The whole screen tested about 360,000 compounds, of which about 11,000 (3.1%) were called active. The entries come from a sample that favours actives as a whole. Unmarked numbers belong to inactive results. Cut-off read from the data, not from the text of the source: active = activity change below about -30%; inactive = the rest.

What follows are compounds tested against D(1A) dopamine receptor (Homo sapiens) (UniProt P21728) (assay: Antagonist of Human D 1 Dopamine Receptor: qHTS). Conditions: HEK293 TREx D1 cells, calcium flux, dopamine EC80; at 10 µM; active compounds read low.
D(1A) dopamine receptor (Homo sapiens), sequence (P21728 whole entry, looked up): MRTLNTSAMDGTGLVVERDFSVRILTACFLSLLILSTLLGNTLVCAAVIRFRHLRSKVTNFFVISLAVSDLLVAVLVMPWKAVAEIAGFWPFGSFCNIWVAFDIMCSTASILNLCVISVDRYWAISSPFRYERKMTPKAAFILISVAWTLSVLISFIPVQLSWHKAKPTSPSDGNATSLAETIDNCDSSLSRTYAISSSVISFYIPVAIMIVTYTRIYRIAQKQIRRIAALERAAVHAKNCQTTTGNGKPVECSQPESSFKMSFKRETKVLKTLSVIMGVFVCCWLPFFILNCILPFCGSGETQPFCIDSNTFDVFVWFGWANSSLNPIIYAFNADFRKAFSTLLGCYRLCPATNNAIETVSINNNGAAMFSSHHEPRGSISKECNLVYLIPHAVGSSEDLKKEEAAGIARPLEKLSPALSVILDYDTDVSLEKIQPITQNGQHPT
From the text: Dopamine receptors (DARs) are involved in the etiology and/or therapy of a number of neuropsychiatric and endocrine disorders. For instance, all receptor-based antiparkinsonian drugs work via stimulating the […] DAR subtype whereas all FDA-approved antipsychotic agents are antagonists of this receptor. […] There are three different types of allosteric modulators that we are seeking, two of which will stimulate or augment receptor signaling, allosteric agonists and potentiators, while the third, allosteric antagonists, will attenuate receptor signaling. The present primary screening assay measures compound antagonism after an EC80 addition of dopamine by tracking calcium flux in a […], inducible Hek293 Trex D1 cell line. NIH Chemical Genomics Center [NCGC] NIH Molecular Libraries Probe Centers Network [MLPCN] MLPCN Grant: NS064831-01 Assay Submitter (PI): David Sibley
Freshly passaged cells are plated in 1536 well black, clear bottom plates at a density of 4000 cells/well in 3 ul of complete media containing 1x tetracycline inducer. After an overnight incubation at 30 C in 5% CO2, cells are loaded with 2 ul of the no wash Calcium Assay Kit (ABD Bioquest) and incubated at room temperature for 30 to 90 minutes. Agonist read: A 10 cycle (1 second/cycle) baseline measurement is taken and then the FDSS online 1536 pintool delivers 23 nl of compound library (as well as dopamine controls) to the plate. The plate is measured for kinetically at 1 cycle/sec for 180 seconds. Following the 180 second read, 1 ul of an EC80 (negative modulation assay) is delivered by an onboard pipette head. Measurements are taken kinetically for an additional 180 seconds.
% is set by controls: 0 for no effect and ±100 for the full control effect.

Compound | activity change, negative = inhibition
CCCC(=O)Nc1cc(OCC)c(NC(=O)NC2CCCCC2)cc1OCC | -5.85%
NC(=O)c1ccc(Nc2ccc3c(c2)CCC3)c([N+](=O)[O-])c1 | -48.2% (active)
Cc1nn2c(=O)cc(COC(=O)c3ccccc3NC(=O)COc3ccccc3C)nc2s1 | -3.25%
Cc1nc(N2CCOCC2)sc1C(=O)NN | 7.42%
Cc1ccccc1C(=O)OC1OC(=O)C(Cl)=C1Nc1ccccc1 (stereo not given) | -22.8%
Cc1ccc(S(=O)(=O)c2c(Nc3cccc(Cl)c3)sc(C(=O)c3ccc4c(c3)OCO4)c2N)cc1 | -41.6% (active)
CCN(Cc1ccccc1)C(=O)c1cn(-c2cccc(OC)c2)c(=O)c2ccccc12 | -4.13%
CC(C)(O)C#Cc1ccc(CN2CCC(CO)(CCc3ccccc3)CC2)cc1 | 10.7%
COc1ccc(CNC(=O)Cc2coc3ccc(C(C)C)cc23)cc1 | -5.84%
O=C(CN1CCCCC1)Nc1ccccc1C(=O)NC1CC1 | 6.93%
Cc1cccc(C)c1NC(=O)c1ccc(CN2CCc3ccccc3C2)cc1 | -14.8%
CCN(CCCNC(=O)c1cc2cc3cc(OC)ccc3nc2s1)c1ccccc1 | -2.73%
CC(C)OCCCNc1ncnc2c1[nH]c1ccc(F)cc12 | -48.9% (active)
Cc1c(C)n(Cc2ccc(Cl)cc2)c2ccc(C(=O)NCCCN3CCOCC3)cc12 | -28%
O=c1[nH]c2cc(Br)ccc2n2cccc12 | 17.9%
CCOc1ccc(CNC(=O)c2cc(-c3ccc(Cl)s3)nc3ccccc23)cc1 | 13.1%
NS(=O)(=O)c1ccc2nc(NC(=O)CS(=O)(=O)c3ccc(F)cc3)sc2c1 | 3.05%
COc1cc(C)c(S(=O)(=O)N2CCOCC2)c(C)c1C | -2.39%
Cc1nc(CNS(=O)(=O)c2cc([N+](=O)[O-])ccc2C)cs1 | 8.15%
Cc1ccccc1NC(=O)c1cc2c([nH]c1=O)CC(C)(C)CC2=O | -6.86%
CCOC(=O)C1CCN(C(=O)CSc2c3c(nc4ccc(Cl)cc24)CCCC3)CC1 | -13.5%
CC(NC(=O)c1cc(=O)[nH]c2ccccc12)c1ccc(F)cc1F (stereo not given) | -0.391%
COc1ccc(NC(=O)C2=NNC(=O)CC2)cc1S(=O)(=O)N1CCCCC1 | -34.7% (active)

Compound | activity change, negative = inhibition
CC1=Nc2cc(C(=O)N3CCC(C)CC3)ccc2Sc2ccc(Cl)cc21 | 5.84%
Oc1c(Cl)cc(Cl)c(Cl)c1Cc1c(O)c(Cl)cc(Cl)c1Cl | -41.7% (active)
COC(=O)c1cc(Oc2ccc(S(=O)(=O)N3CCOCC3)cc2[N+](=O)[O-])cc(C(=O)OC)c1 | -38.9% (active)
COc1cccc(-n2cc(C(=O)NCc3cccc(Cl)c3)c3ccccc3c2=O)c1 | -9.19%
CCOc1ccc(NC(=O)Cn2cc(C(=O)c3ccc(C)cc3)c(=O)c3cc4c(cc32)OCCO4)cc1 | 4.79%
Cc1ccc(-n2c(C)cc(/C=C(\C#N)C(=O)NCC3CCCO3)c2C)cc1 (stereo not given) | -101% (active)
COc1ccc(CN2CCCC(C(=O)c3ccc(Cl)cc3)C2)cc1Cn1cncn1 (stereo not given) | -13.5%
COc1cccc(N2C(=O)CN(Cc3ccccc3)C2=S)c1 | 1.81%
CCOC(=O)c1c(-c2ccc(OC)cc2)oc2ccc(OCc3ccc(C(=O)OC)cc3)cc12 | 4.56%
COc1ccc(-c2nnc(SCC(=O)Nc3ccc(C(C)C)cc3)nc2-c2ccc(OC)c(OC)c2)cc1OC | -19.7%
Cc1cccc(-n2ncc(C(=O)N3CCN(c4ccc(Cl)cc4)CC3)c2C2CCN(C(=O)OC(C)(C)C)CC2)c1 | 1.41%
CCC(=O)Nc1c(S(=O)(=O)c2ccccc2)c2nc3ccccc3nc2n1Cc1ccccc1 | -7.1%
CC(C)S(=O)(=O)c1oc(-c2ccc(F)cc2)nc1S(=O)(=O)c1ccc(F)cc1 | 6.44%
COc1ccc(C(=O)NC2CC2)cc1OC1CCN(C/C=C/c2ccccc2)CC1 | -56.2% (active)
CCC(C(=O)OCC(=O)Nc1ccccc1-c1ccccc1)c1ccccc1 (stereo not given) | 5.02%
Cc1cccc(S(=O)(=O)c2cn(Cc3ccccc3)c3cc(N4CCOCC4)c(F)cc3c2=O)c1 | 0.0166%
Cc1ccc(S(=O)(=O)N(Cc2nc(-c3ccc(Cl)cc3)no2)C2CCCCC2)cc1 | -2.35%
Cc1ccc2ncc(C(=O)Nc3ccc(OC(F)(F)F)cc3)c(=O)n2c1 | 0.312%
COC(=O)c1sccc1NC(=S)Nc1ccc(C)cc1 | -32.4% (active)
COc1ccc(OCC(=O)OCC(=O)Nc2ccc(S(=O)(=O)N3CCCCC3)cc2)cc1 | -15.5%
Cc1ccc(Cl)cc1NC(=O)NC1COc2ccccc2C1 (stereo not given) | -23%
O=C(Cc1csc(Nc2nc(=S)[nH]c3ccccc23)n1)NCCCN1CCN(c2cccc(Cl)c2)CC1 | -56.6% (active)
CC(C)(C)NC(=O)/C(=C/c1cccnc1)NC(=O)c1ccco1 | -13.6%

Compound | activity change, negative = inhibition
CCCc1nn2c(=O)cc(COC(=O)c3ccc(NC(=O)COc4ccc(F)cc4)cc3)nc2s1 | -16.4%
COc1ccc(OCC(O)CN(C)C(=O)C(C)Oc2ccccc2)cc1 (stereo not given) | -13.9%
CCCCn1c(CNC(=O)C23CC4CC(CC(C4)C2)C3)nnc1SCC(=O)Nc1ccc(C)cc1 | 1.21%
COc1ccc(CN2CCCC(N3CCc4ccccc4C3)C2)c(O)c1 (stereo not given) | -0.568%
O=S(=O)(c1ccc(Br)cc1)N1CCC(c2nc3ccccc3[nH]2)CC1 | -31.8% (active)
O=S(=O)(c1cccc(Cn2nnc(-c3ccc(F)cc3)n2)c1)N1CCOCC1 | -46.2% (active)
CC1CN(CCOc2ccccc2[N+](=O)[O-])CC(C)O1 (stereo not given) | -11.6%
CCOc1cc(/C=C(\C#N)C(=O)Nc2ccccc2C)ccc1OCc1cc(=O)n2nc(CC)sc2n1 | 4.8%
CC(C)(COC(=O)Nc1ccccc1)COC(=O)Nc1ccccc1 | -3.78%
CCOC(=O)N1CCN(CC(=O)n2c(C)c(C)c3ccccc32)CC1 | 6.89%
Cc1cc(=O)c2cc(C(=O)Nc3cccc(C)c3C)ccc2[nH]1 | -7.41%
O=C(NCc1ccncc1)c1ccc(NS(=O)(=O)c2cccc([N+](=O)[O-])c2)cc1 | -49% (active)
CCOC(=O)c1ccc(NC(=O)Cn2c(=O)cc(C)c3c(C)nn(-c4cccc(F)c4)c32)cc1 | -13.3%
COc1ccc(C(=O)NCC(c2ccc(N(C)C)cc2)N2CCc3ccccc32)c(OC)c1 (stereo not given) | -5.15%
CN(c1cccc(NC(=O)c2ccc(CN3CCc4ccccc4C3)cc2)c1)S(C)(=O)=O | -37.7% (active)
Cc1ccc(CN2CCC(n3nccc3NC(=O)CCCc3ccccc3)CC2)o1 | 3.11%
O=C(CSCc1cnn(-c2ccccc2)c1-n1cccc1)NCc1ccccc1Br | 7.2%
O=C(NCc1ccco1)c1ccc([N+](=O)[O-])cc1Cl | -6.24%
O=C(CSc1nccn1Cc1ccc(F)cc1)NCc1ccccc1 | 9.06%
COc1ccc(N2CCN(C(=O)c3ccc(N4CCCCS4(=O)=O)cc3)CC2)cc1 | -28.7%
CC1=C(c2ccc(C)cc2)S(=O)(=O)NC1=NCCCN1CCN(c2cc(C)ccc2C)CC1 | 10.4%
Cc1ccc(-n2ncc(C(=O)N(C)Cc3ccccc3)c2-n2cccc2)cc1 | -9.92%
CCOc1cc(C2C(C(=O)OC)=CN(C3CCCC3)C=C2C(=O)OC)cc(Br)c1O | -30.9% (active)

Compound | activity change, negative = inhibition
COc1cc2ccccc2cc1C(=O)Nc1ccc(S(=O)(=O)Nc2cc(C)on2)cc1 | 7.39%
O=C(c1ccc(Br)cc1)N(Cc1cccs1)c1ccc(F)cc1 | -5.47%
CCC(=O)N1CCc2cc(S(=O)(=O)NC(Cc3ccccc3)C(=O)NCc3ccc(C)cc3)ccc21 (stereo not given) | 20.6%
Cc1ccc2c(cnn2C(=O)CCC(=O)NC2CCCC2)c1 | -47.2% (active)
Cc1cccc(CC(=O)Nc2c3c(nn2-c2cccc(Cl)c2)CS(=O)C3)c1 (stereo not given) | -0.884%
Cn1c(C(=O)N2CCC(C(=O)N3CCN(c4ccccc4)CC3)CC2)cc2sccc21 | -14.6%
CCN(CCCNC(=O)c1cc2c(=O)n(CC)c3ccccc3c2s1)Cc1ccccc1 | 11.6%
Cc1cccc(NC(=S)NCCc2ccc(F)cc2)c1C | -6.25%
Cn1c(=O)nc2n(-c3ccc(Br)cc3)c3cccc(Cl)c3cc-2c1=O | -15.6%
CCCCN(CC)CCCNC(=O)c1nn(C)c2c1CSc1ccccc1-2 | 13%
CCS(=O)(=O)n1nc(-c2ccc(OC)cc2)nc1SC | -19.3%
CCc1ccc(Oc2coc3cc(OC(=O)c4cc5ccccc5oc4=O)ccc3c2=O)cc1 | -33.2% (active)
Cc1ccc(C(=O)N2CCc3cc(CNC(=O)c4ccc(Br)cc4)ccc32)cc1 | 3.02%
Cc1cc(C)c2nc(NC(=O)C3CCCO3)sc2c1 (stereo not given) | -5.2%
Nn1c(SCC(=O)NC(=O)NC2CCCC2)nnc1-c1ccccc1F | -31.8% (active)
CCC(C(=O)Nc1cccc(Cl)c1C)n1nc(-c2ccc(C)cc2)ccc1=O (stereo not given) | 6.67%
COC(=O)c1ccc(Nc2ncnc3sccc23)cc1 | -42.9% (active)
COC(=O)C1(C)NC(c2ccc(F)cc2)C2C(=O)N(c3ccccc3)C(=O)C21 (stereo not given) | 0.925%
Cc1cc(OCC(=O)Nc2ncn[nH]2)c(C)c(C)c1Br | 3.31%
COc1ccc(CCNS(=O)(=O)c2cc(-c3cc(C)no3)ccc2C)cc1OC | 9.26%
Cc1nnc(NC(=O)CSc2nc3c([nH]c4ccccc43)c(=O)n2-c2cccc(Cl)c2)s1 | -3.1%
